# Measured values from ChEMBL document CHEMBL3988442, “University of Dundee, Small-Polar-MMV Screening Library” (2021).
# About 1,000 (1.4%) of roughly 69,000 compounds showed an effect of 50% or more. This is one part of a sample in which strong results are shown more often than they occur.
# Tested on: Leishmania donovani
# Test: Leishmania intramacrophage assay
# Assay type: functional, organism-based
# Set-up: scale not given: in the data most compounds retested in dose-response had high values
smiles,measurement,setting,value
CCCc1ccc(S(=O)(=O)Nc2ccc(=O)n(C)c2)cc1,Percent Effect,30 µM,20.55%
Cc1ccc(S(=O)(=O)Nc2ccc(=O)n(C)c2)cc1,Percent Effect,"30 µM, 30.03 µM",54.33%
CCN1CC2(CC1=O)CN(Cc1ccoc1)CCN(C(=O)C(C)C)C2 (stereo not drawn),Percent Effect,"30.3 µM, […]",8.034%
O=C(c1ccc(Br)o1)N1CCN(Cc2ccc(OC(F)(F)F)cc2)CC1,Percent Effect,"30 µM, 30.03 µM",31.07%
CN(Cc1nc(N)nc(N(C)C)n1)Cc1cccc2ccccc12,Percent Effect,"30.3 µM, […]",1.643%
CN(CC(=O)Nc1cccc(F)c1)Cc1nc(N)nc(N(C)C)n1,Percent Effect,"30.3 µM, […]",21.77%
CN(CCc1cccc2ccccc12)Cc1nc(N)nc(N(C)C)n1,Percent Effect,"30.3 µM, […]",94.18%
Cc1ccc(CN2CCCC3(CCN(S(C)(=O)=O)C3)C2)o1.O=C(O)C(F)(F)F (stereo not drawn),Percent Effect,"30 µM, 30.03 µM",4.141%
COc1cc(NCCCSc2nnc(C)s2)ncn1,Percent Effect,"30.3 µM, […]",57.45%
Cc1nnc(SCCCNc2cc(C3CC3)ncn2)s1,Percent Effect,"30.3 µM, […]",31.22%
COCc1cc(NCCCSc2nnc(C)s2)ncn1,Percent Effect,"30.3 µM, […]",26.84%
Cc1nnc2n1CCN(C(=O)COCCOc1ccccc1)C2,Percent Effect,"30 µM, 30.03 µM",16.55%
Cc1cc(CN2CCCC(C)(CO)C2)ccc1F (stereo not drawn),Percent Effect,"30 µM, 30.03 µM",31.69%
Cc1nc(C)n(CC2CN(Cc3noc(C4CC4)n3)CCO2)n1 (stereo not drawn),Percent Effect,"30.3 µM, […]",-6.202%
Cc1cnc(CCNC(=O)C2CCN(S(=O)(=O)c3ccc(F)cc3)C2)s1 (stereo not drawn),Percent Effect,"30.3 µM, […]",33.75%
COCCN1CCC(CN(CC2CCCO2)C(=O)COC)CC1 (stereo not drawn),Percent Effect,"30 µM, 30.03 µM",-10.91%
COCCN1CCC(CN(CC2CCCO2)C(=O)Cn2cccn2)CC1 (stereo not drawn),Percent Effect,"30.3 µM, […]",58.18%
COCCN1CCC(CN(CC2CCCO2)C(=O)Cc2cccs2)CC1 (stereo not drawn),Percent Effect,"30.3 µM, […]",8.21%
Cc1nc(NC(=O)N2CCCC(C(C)(C)O)C2)nn1C (stereo not drawn),Percent Effect,"30.3 µM, […]",-6.912%
O=C(C1CC2(CCNCC2)CN1)N1CCN(c2ccccc2)CC1 (stereo not drawn),Percent Effect,"30.3 µM, […]",-6.874%
Cc1cccc(N2CCN(C(=O)C3CC4(CCNCC4)CN3)CC2)n1 (stereo not drawn),Percent Effect,"30.3 µM, […]",82.82%
Cc1cnccc1N1CCN(C(=O)C2CC3(CCNCC3)CN2)CC1 (stereo not drawn),Percent Effect,"30.3 µM, […]",-56.52%
Cc1cccc(-c2nc(C)nn2CN2CCC3(CC2)OCCO3)c1,Percent Effect,"30.3 µM, […]",-6.145%
CCc1nnc(SCc2cc(=O)n3c4c(sc3n2)CCCC4)[nH]1,Percent Effect,"30.3 µM, […]",54.93%
CCCc1nnc(SCc2cc(=O)n3c4c(sc3n2)CCCC4)[nH]1,Percent Effect,"30.3 µM, […]",1.73%
Cc1nnc(SCc2cc(=O)n3c4c(sc3n2)CCCC4)[nH]1,Percent Effect,"30.3 µM, […]",36.41%
CN[C@@H]1CCC[C@@H](Oc2ccccc2Oc2ccc(C)cc2)[C@@H]1O,Percent Effect,"30.3 µM, […]",98.74%
COCC1CCN(S(=O)(=O)N2C[C@H](c3ccccc3)[C@@H](N)C2)CC1,Percent Effect,"30.3 µM, […]",12.44%
Cc1occc1C(=O)N1C[C@@H](C(=O)N2CCCCO2)C[C@H]2OCC[C@H]21,Percent Effect,"30.3 µM, […]",22.98%
CN(CC(=O)Nc1cc(-c2cc(Cl)cc(Cl)c2)[nH]n1)S(C)(=O)=O,Percent Effect,"30.3 µM, […]",5.087%
CN(CC(=O)Nc1cc(CC2CCCCC2)n[nH]1)S(C)(=O)=O,Percent Effect,"30.3 µM, […]",66.78%
CN(CC(=O)Nc1cc(C(C)(C)C)n[nH]1)S(C)(=O)=O,Percent Effect,"30.3 µM, […]",-19.26%
Cc1nc(CN2CCCC2c2c(C)nn(C)c2Cl)no1 (stereo not drawn),Percent Effect,"30 µM, 30.03 µM",17.3%
CN(C)Cc1cc(C2CCCCN2S(=O)(=O)Cc2ccccc2)nn1C.Cl (stereo not drawn),Percent Effect,"30.3 µM, […]",-6.731%
CC(C)NC(=O)CNC(C)c1c(F)cccc1Cl (stereo not drawn),Percent Effect,"30.3 µM, […]",-24.44%
CNC(=O)NC(C)c1c(F)cccc1Cl (stereo not drawn),Percent Effect,"30.3 µM, […]",-84.02%
CC(NCC(N)=O)c1c(F)cccc1Cl (stereo not drawn),Percent Effect,"30.3 µM, […]",61.56%
Cn1c(-c2ccccc2Cl)nc2cc(C(=O)NCC3(CO)CC3)cnc21,Percent Effect,"30.3 µM, […]",6.788%
O=c1n(CCNCc2cccc3ccccc23)nc2ccccn12,Percent Effect,"30.3 µM, […]",37.73%
CCC(O)c1nc2c([nH]1)CC(C)(C)CNC2=O (stereo not drawn),Percent Effect,"30.3 µM, […]",4.98%
Cn1ncc2c1C(COCC1CC1)CN(Cc1ccoc1)C2 (stereo not drawn),Percent Effect,"30 µM, 30.03 µM",18.09%
O=C(NCCc1ccccc1)NCCN1CCC(c2cccs2)CC1,Percent Effect,"30.3 µM, […]",51.71%
CC(=O)NCCN1CCC(c2cccs2)CC1,Percent Effect,"30 µM, 30.03 µM",14.89%
O=C(NCCN1CCC(c2cccs2)CC1)Nc1cccs1,Percent Effect,"30 µM, 30.03 µM",29.53%
COCC(=O)NC1CC2(CCN(Cc3ccco3)CC2)c2ccccc21.O=C(O)C(F)(F)F (stereo not drawn),Percent Effect,"30 µM, 30.03 µM",-18.66%
CCOCC1CCN(C(=O)Nc2ccc(-c3csnn3)cc2)C1 (stereo not drawn),Percent Effect,"30.3 µM, […]",-4.056%
CCCC(=O)NC1CCN(c2ccccc2S(=O)(=O)CC)CC1,Percent Effect,30 µM,-8.378%
Cc1ccccc1N1CCCN(CC2(O)CCCNC2)CC1 (stereo not drawn),Percent Effect,"30.3 µM, […]",97.82%
CCOc1ccccc1N1CCN(CC2(O)CCCNC2)CC1 (stereo not drawn),Percent Effect,"30.3 µM, […]",12.99%
CSCC(=O)N1CCCN(c2ccccc2C)CC1,Percent Effect,"30 µM, 30.03 µM",12.81%
Cc1ccc(NCC2(O)CCNCC2)cc1C,Percent Effect,"30.3 µM, […]",-19.76%
Cc1ccc(C)c(N2CCN(CC3(O)CCNC3)CC2)c1 (stereo not drawn),Percent Effect,"30.3 µM, […]",98.99%
Cc1ccc(C2(CN3CCN(c4ncccn4)CC3)CCNCC2)nc1,Percent Effect,"30.3 µM, […]",-2.357%
